# Measured values from PMC7862700, “An all-to-all approach to the identification of sequence-specific readers for epigenetic DNA modifications on cytosine”.
# Legend:
# Test in all cases: DAPPL (digital affinity profiling via proximity ligation, sequencing); 10 mM Tris-HCl pH 7.5, 50 mM NaCl, 1 mM DTT, 4% glycerol, room temperature, 30 min; GST-TFs on glutathione beads, 16-mer random dsDNA library, 0.1% formaldehyde crosslink after washing; high values mean tight binding
# Conditions in all cases: protein: recombinant; tags: N-terminal GST; dsDNA, one strand shown
# FLI1 = biological target: T1, FLI1 (Homo sapiens, UniProt Q01543 1-452)
# T1 sequence: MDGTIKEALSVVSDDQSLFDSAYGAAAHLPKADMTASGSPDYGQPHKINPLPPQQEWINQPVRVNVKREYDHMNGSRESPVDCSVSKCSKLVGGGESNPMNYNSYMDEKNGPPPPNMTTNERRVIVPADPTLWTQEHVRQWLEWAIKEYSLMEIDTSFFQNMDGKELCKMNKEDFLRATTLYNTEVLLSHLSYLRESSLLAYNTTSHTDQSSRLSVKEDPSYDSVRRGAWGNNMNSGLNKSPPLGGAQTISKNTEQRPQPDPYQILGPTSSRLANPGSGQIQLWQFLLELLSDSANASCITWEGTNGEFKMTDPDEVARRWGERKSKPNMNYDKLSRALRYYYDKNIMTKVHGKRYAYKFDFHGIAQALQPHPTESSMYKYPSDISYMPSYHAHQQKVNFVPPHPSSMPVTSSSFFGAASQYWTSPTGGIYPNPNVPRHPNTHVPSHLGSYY
# In short: (§1)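 Human transcription factors carrying a GST fusion were produced in yeast, bound to glutathione beads, tagged with DNA barcodes and pooled together with a tag-only sample. Each pool was held with 200 nmole of a random double-stranded 16-mer DNA library in Tris/NaCl/DTT/glycerol buffer for 30 min at room temperature, then washed, crosslinked in 0.1% formaldehyde, proximity-ligated with BsaI/T4 ligase (1 h, 37 °C), PCR-amplified and sequenced on an Illumina NextSeq500. Binding signal is the read frequency of each hexamer for a given factor divided by its frequency in the tag-only sample.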
# ELK1 = biological target: T2, ELK1 (Homo sapiens, UniProt P19419 1-428)
# T2 sequence: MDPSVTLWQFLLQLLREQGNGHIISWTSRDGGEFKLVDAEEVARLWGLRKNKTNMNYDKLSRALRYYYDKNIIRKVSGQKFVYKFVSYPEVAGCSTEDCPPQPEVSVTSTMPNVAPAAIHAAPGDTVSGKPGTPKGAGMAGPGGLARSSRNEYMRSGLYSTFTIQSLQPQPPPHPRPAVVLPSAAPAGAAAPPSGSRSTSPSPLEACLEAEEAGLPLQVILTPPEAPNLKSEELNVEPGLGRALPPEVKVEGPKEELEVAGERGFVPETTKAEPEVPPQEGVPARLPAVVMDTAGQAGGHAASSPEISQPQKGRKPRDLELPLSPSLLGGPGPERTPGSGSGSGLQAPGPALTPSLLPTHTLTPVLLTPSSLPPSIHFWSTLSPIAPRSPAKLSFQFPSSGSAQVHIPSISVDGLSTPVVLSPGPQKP
# In short: as §1
# GABPA = biological target: T3, GABPA (Homo sapiens, UniProt Q06546 1-454)
# T3 sequence: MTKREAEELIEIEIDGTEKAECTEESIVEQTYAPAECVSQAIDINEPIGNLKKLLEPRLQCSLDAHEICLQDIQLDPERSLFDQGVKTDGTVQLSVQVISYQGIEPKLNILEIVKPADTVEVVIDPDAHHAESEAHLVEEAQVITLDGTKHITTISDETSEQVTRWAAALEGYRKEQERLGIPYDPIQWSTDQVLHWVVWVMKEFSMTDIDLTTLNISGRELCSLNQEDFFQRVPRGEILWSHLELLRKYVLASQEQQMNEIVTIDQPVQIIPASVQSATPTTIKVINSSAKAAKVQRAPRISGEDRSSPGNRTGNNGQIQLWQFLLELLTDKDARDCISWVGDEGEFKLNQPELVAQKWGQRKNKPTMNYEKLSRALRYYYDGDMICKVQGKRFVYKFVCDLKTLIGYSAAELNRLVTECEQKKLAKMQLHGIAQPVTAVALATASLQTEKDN
# In short: as §1
# ERG = biological target: T4, ERG (Homo sapiens, UniProt P11308 1-479)
# T4 sequence: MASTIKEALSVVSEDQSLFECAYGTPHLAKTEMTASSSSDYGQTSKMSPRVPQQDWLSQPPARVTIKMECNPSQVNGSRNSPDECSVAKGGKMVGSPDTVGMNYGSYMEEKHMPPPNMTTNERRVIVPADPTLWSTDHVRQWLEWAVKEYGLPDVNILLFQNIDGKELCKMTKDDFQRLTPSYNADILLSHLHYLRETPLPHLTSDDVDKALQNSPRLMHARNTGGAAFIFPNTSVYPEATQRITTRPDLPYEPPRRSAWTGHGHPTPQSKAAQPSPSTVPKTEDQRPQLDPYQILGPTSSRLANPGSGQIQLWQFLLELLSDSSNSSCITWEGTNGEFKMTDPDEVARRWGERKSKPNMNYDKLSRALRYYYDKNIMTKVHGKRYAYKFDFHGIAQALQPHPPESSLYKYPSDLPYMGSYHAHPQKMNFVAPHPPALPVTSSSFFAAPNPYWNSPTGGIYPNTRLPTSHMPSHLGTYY
# In short: as §1
# ELF1 = ELF1 (Homo sapiens, UniProt P32519 1-619)
# ELF1, sequence (P32519 whole entry): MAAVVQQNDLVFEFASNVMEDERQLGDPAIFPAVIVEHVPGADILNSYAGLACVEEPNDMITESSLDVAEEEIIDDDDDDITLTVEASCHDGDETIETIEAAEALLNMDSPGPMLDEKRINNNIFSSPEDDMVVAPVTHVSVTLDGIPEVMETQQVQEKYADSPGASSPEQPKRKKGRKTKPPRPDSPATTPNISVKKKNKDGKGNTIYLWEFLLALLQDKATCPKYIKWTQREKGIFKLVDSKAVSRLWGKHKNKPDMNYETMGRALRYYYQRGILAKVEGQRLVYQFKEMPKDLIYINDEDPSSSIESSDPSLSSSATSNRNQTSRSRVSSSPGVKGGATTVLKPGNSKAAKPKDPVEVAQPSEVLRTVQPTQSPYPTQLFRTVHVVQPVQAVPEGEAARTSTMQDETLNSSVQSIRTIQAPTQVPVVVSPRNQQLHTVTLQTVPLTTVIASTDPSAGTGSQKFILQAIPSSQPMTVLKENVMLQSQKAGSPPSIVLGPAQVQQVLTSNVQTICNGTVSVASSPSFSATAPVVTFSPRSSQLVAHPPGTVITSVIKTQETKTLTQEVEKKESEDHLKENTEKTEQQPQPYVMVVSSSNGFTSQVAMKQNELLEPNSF
# In short: as §1
# EHF = biological target: T5, EHF (Homo sapiens, UniProt Q9NZC4 1-300)
# T5 sequence: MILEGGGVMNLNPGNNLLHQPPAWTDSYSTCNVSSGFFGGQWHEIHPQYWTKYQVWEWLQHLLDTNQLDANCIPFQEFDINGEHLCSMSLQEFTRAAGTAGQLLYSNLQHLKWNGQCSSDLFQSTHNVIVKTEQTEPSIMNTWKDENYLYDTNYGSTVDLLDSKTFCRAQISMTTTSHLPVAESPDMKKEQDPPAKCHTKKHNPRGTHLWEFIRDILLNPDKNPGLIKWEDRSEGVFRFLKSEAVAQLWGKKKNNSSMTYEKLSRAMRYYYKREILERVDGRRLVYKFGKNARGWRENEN
# In short: as §1
# SPI1 = SPI1 (Homo sapiens, UniProt P17947 1-270)
# In short: as §1
# SPIB = SPIB (Homo sapiens, UniProt Q01892 1-262)
# SPIB, sequence (Q01892 whole entry): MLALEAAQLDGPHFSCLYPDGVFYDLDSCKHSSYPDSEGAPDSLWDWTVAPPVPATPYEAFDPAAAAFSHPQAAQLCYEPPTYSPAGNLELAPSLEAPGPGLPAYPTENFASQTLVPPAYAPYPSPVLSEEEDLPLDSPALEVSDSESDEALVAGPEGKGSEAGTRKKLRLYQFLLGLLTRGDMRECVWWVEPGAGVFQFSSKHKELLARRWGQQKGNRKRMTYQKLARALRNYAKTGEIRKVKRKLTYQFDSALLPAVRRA
# In short: as §1
# ELK3 = biological target: T6, ELK3 (Homo sapiens, UniProt P41970 1-407)
# T6 sequence: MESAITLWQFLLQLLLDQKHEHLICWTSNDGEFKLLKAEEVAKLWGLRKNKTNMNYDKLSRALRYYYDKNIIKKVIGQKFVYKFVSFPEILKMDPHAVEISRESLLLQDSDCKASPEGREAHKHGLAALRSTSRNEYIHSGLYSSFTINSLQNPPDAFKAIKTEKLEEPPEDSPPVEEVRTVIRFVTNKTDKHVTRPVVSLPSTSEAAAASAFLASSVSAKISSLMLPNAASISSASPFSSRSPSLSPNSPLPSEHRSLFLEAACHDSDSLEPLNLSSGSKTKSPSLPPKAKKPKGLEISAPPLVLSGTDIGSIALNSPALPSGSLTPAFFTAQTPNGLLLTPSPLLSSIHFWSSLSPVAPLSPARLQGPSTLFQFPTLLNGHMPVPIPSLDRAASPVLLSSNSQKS
# In short: as §1
Sequence,binding signal (FLI1),binding signal (ELK1),binding signal (GABPA),binding signal (ERG),binding signal (ELF1),binding signal (EHF),binding signal (SPI1),binding signal (SPIB),binding signal (ELK3)
TCATCA,"1.18 fold enrichment (6-mer frequency, TF over GST control)","1.16 fold enrichment (6-mer frequency, TF over GST control)","1.17 fold enrichment (6-mer frequency, TF over GST control)","1.13 fold enrichment (6-mer frequency, TF over GST control)","1.14 fold enrichment (6-mer frequency, TF over GST control)","1.09 fold enrichment (6-mer frequency, TF over GST control)","1.1 fold enrichment (6-mer frequency, TF over GST control)","1.14 fold enrichment (6-mer frequency, TF over GST control)","1.18 fold enrichment (6-mer frequency, TF over GST control)"
CGTCTA,"1.15 fold enrichment (6-mer frequency, TF over GST control)","1.26 fold enrichment (6-mer frequency, TF over GST control)","1.31 fold enrichment (6-mer frequency, TF over GST control)","1.37 fold enrichment (6-mer frequency, TF over GST control)","1.31 fold enrichment (6-mer frequency, TF over GST control)","1.27 fold enrichment (6-mer frequency, TF over GST control)","1.25 fold enrichment (6-mer frequency, TF over GST control)","1.37 fold enrichment (6-mer frequency, TF over GST control)","1.25 fold enrichment (6-mer frequency, TF over GST control)"
CACGCG,"1.32 fold enrichment (6-mer frequency, TF over GST control)","1.15 fold enrichment (6-mer frequency, TF over GST control)","1.23 fold enrichment (6-mer frequency, TF over GST control)","1.18 fold enrichment (6-mer frequency, TF over GST control)","1.23 fold enrichment (6-mer frequency, TF over GST control)","1.2 fold enrichment (6-mer frequency, TF over GST control)","1.08 fold enrichment (6-mer frequency, TF over GST control)","1.2 fold enrichment (6-mer frequency, TF over GST control)","1.14 fold enrichment (6-mer frequency, TF over GST control)"
CCTTCA,"1.49 fold enrichment (6-mer frequency, TF over GST control)","1.43 fold enrichment (6-mer frequency, TF over GST control)","1.46 fold enrichment (6-mer frequency, TF over GST control)","1.45 fold enrichment (6-mer frequency, TF over GST control)","1.51 fold enrichment (6-mer frequency, TF over GST control)","1.26 fold enrichment (6-mer frequency, TF over GST control)","1.36 fold enrichment (6-mer frequency, TF over GST control)","1.46 fold enrichment (6-mer frequency, TF over GST control)","1.16 fold enrichment (6-mer frequency, TF over GST control)"
GCCGAT,"1.14 fold enrichment (6-mer frequency, TF over GST control)","1.09 fold enrichment (6-mer frequency, TF over GST control)","1.21 fold enrichment (6-mer frequency, TF over GST control)","1.03 fold enrichment (6-mer frequency, TF over GST control)","1.03 fold enrichment (6-mer frequency, TF over GST control)","1.01 fold enrichment (6-mer frequency, TF over GST control)","1.12 fold enrichment (6-mer frequency, TF over GST control)","1.07 fold enrichment (6-mer frequency, TF over GST control)","1.08 fold enrichment (6-mer frequency, TF over GST control)"
TGACAT,"1.27 fold enrichment (6-mer frequency, TF over GST control)","1.27 fold enrichment (6-mer frequency, TF over GST control)","1.31 fold enrichment (6-mer frequency, TF over GST control)","1.19 fold enrichment (6-mer frequency, TF over GST control)","1.28 fold enrichment (6-mer frequency, TF over GST control)","1.36 fold enrichment (6-mer frequency, TF over GST control)","1.21 fold enrichment (6-mer frequency, TF over GST control)","1.19 fold enrichment (6-mer frequency, TF over GST control)","1.15 fold enrichment (6-mer frequency, TF over GST control)"
TCGCCG,"1.14 fold enrichment (6-mer frequency, TF over GST control)","1.24 fold enrichment (6-mer frequency, TF over GST control)","1.27 fold enrichment (6-mer frequency, TF over GST control)","1.24 fold enrichment (6-mer frequency, TF over GST control)","1.23 fold enrichment (6-mer frequency, TF over GST control)","1.34 fold enrichment (6-mer frequency, TF over GST control)","1.14 fold enrichment (6-mer frequency, TF over GST control)","1.16 fold enrichment (6-mer frequency, TF over GST control)","1.16 fold enrichment (6-mer frequency, TF over GST control)"
